Bioassay records deposited in PubChem by National Center for Advancing Translational Sciences (NCATS).
HCV inhibitor = qHTS Assay for Inhibitors of Hepatitis C Virus (HCV); actives 3.4% (n = 340,000); AID 651820, 2012; Huh7.5.1 HCVcc-Cre infection, luciferase reporter, 44 h; Potency, µM (series often up to 41.8 µM), hits mostly inhibitors; active = well fitted inhibition curve with a large enough effect; inconclusive = small, poorly fitted or top-dose-only effect, or another doubt; inactive = no such curve, though single readings can be large or run the other way
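Reporter virus HCVcc-Cre (~0.5 moi) infects cells exposed to compound; seeding density 1,000 cells/well with 4 h settling beforehand. Luminescence, 15 sec read, taken 44 h post-infection following a 15 min RT substrate incubation.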
FMDV inh = High Throughput Screening for Foot and Mouth Disease Virus Antivirals. FMDV antiviral cell-based qHTS. actives 1.2% (n = 410,000). Potency, µM (series often up to 57.9 µM), hits mostly inhibitors; calls by dose curve; tested in HEK293T cells; note: read-out not given here; nearly all actives have a fitted effect of over 45% in size
Lassa entry inh = qHTS for Inhibitors of binding or entry into cells for Lassa Virus; Lassa virus pseudotype entry inhibition, cell reporter; Potency, µM (titrated, usually from 37.9 µM), most hits filed as inhibitors; AID 540256, 2011; actives 1.2% (n = 300,000); calls by dose curve; tested in HEK293 cells; note: nearly all actives have a fitted effect of over 50% in size
HCMV antiviral = qHTS Assay for inhibitors of the human cytomegalovirus (HCMV); actives 4.5% (n = 410,000); HFF cells, HCMV-luciferase reporter, 72 h; active compounds read low; activity change, negative = inhibition, % at 57.5 µM; AID 1259415, 2018; in the data active = activity change below about -60%; inconclusive = no clear call, values can overlap the other calls; inactive = above about -39%
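Human foreskin fibroblasts infected with luciferase-reporter HCMV at MOI 1 PFU/cell, compounds at two doses. Luciferase measured 72 h post infection; normalized to buffer-only basal and Salinomycin (10uM) controls.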
MARV entry inh = qHTS for inhibitors of binding or entry into cells for Marburg Virus | AID 540276, 2011 | Marburg virus pseudotyped entry inhibition, cell reporter | actives 1.8% (n = 300,000) | Potency, µM (titrated, usually from 37.8 µM), actives largely listed as inhibitors; calls by dose curve; tested in HEK293 cells
Each line names hits and unclear results; the compound was inactive in the other large screens; ! = a repeat was not active. Only some compounds are listed: those with a hit (about 7.9% of all), similar ones and a draw of the others.

CCN(CC)CCNc1ncnc2c1sc1nc(N3CCOCC3)c3c(c12)CCCC3	HCV inhibitor inconclusive, Lassa entry inh inconclusive, MARV entry inh inconclusive
Cc1csc(-c2cc(C(=O)NCc3ccc(F)cc3)n[nH]2)c1	HCMV antiviral -64.1 (no result: HCV inhibitor, Lassa entry inh, MARV entry inh)
COc1ccccc1CNc1nc(-c2ccco2)nn1C(=O)c1cc(OC)c(OC)c(OC)c1	none (no result: HCV inhibitor)
S=C1NCN(CCc2ccccc2)CN1Cc1ccccc1	HCMV antiviral -62.3 (no result: Lassa entry inh)
CCn1c(CNc2ccc(Cl)cc2)nnc1SCc1ccc(Cl)cc1	HCV inhibitor inconclusive, Lassa entry inh inconclusive, MARV entry inh inconclusive
COC(=O)c1ccc(OC(=O)CS(=O)c2ccccc2[N+](=O)[O-])cc1 (configuration not stated)	none
CCS(=O)(=O)C(=C1Nc2ccccc2N1)S(=O)(=O)CC	HCMV antiviral -97.7
CN(CC(=O)Nc1ccc(Cl)c(C(F)(F)F)c1)C(=O)Cc1n[nH]c(=O)c2ccccc12	HCV inhibitor inconclusive, FMDV inh inconclusive, Lassa entry inh inconclusive, HCMV antiviral -73
COc1cc(/C=C/c2ccc3c(Br)cc(Br)c(O)c3n2)ccc1O	HCV inhibitor 8.91µM, FMDV inh inconclusive, HCMV antiviral -99.7 (no result: Lassa entry inh, MARV entry inh)
Cc1ccc(-c2csc3ncn(CC(=O)NCC(c4ccco4)N4CCCC4)c(=O)c23)cc1 (configuration not stated)	HCV inhibitor inconclusive (no result: Lassa entry inh, MARV entry inh)
Cc1ccc(NC(=O)CN2C(=O)C3C4C=CC(C4)C3C2=O)cc1S(=O)(=O)N(C)C (configuration not stated)	HCMV antiviral -103
COc1ccccc1CNS(=O)(=O)c1ccc(-c2cc(C(F)(F)F)on2)s1	none (no result: HCV inhibitor, MARV entry inh)
COc1ccc(CCNC(=O)CC(Cc2ccccc2)C(=O)O)cc1OC (configuration not stated)	none
O=C(Nc1ccccc1F)N1CC(=O)N2[C@H](CO)[C@@H](c3ccc(Br)cc3)[C@@H]2C1	none (no result: HCV inhibitor, FMDV inh, Lassa entry inh, MARV entry inh)
COc1ccc(/C=C/C(=O)c2ccc(Cl)s2)cc1O	none
O=Cc1cn(Cc2cccc([N+](=O)[O-])c2)c2ccccc12	Lassa entry inh 0.63µM, HCMV antiviral inconclusive, MARV entry inh 0.82µM
O=C(COc1ccc(Br)cc1CNC1CCCCC1)NCCc1ccccc1	HCV inhibitor inconclusive, Lassa entry inh inconclusive, MARV entry inh 11µM
O=C(Cc1ccc(Cl)cc1)Nc1ccccc1N1CCN(C(=O)c2ccccc2)CC1	HCV inhibitor inconclusive, FMDV inh 35.5µM, HCMV antiviral inconclusive (no result: Lassa entry inh, MARV entry inh)
CN(Cc1cccc2ncccc12)C(=O)c1cnn(-c2ncc3c(n2)-c2ccccc2CC3)c1C1CC1	FMDV inh 28.2µM (no result: HCV inhibitor, Lassa entry inh, HCMV antiviral, MARV entry inh)
CCOC(=O)c1c2c(n(C3CCCCC3)c1CN(C)C)CC(Br)=C(OC)C2	MARV entry inh 10µM (no result: HCV inhibitor, FMDV inh, Lassa entry inh, HCMV antiviral)
CCCCNC(=O)c1cccc(-n2c(C)nc3cccnc32)c1	none (no result: HCV inhibitor, MARV entry inh)
CCCCCCCn1c(NC(=O)CC)nc2ccccc21	HCMV antiviral -83.9, MARV entry inh inconclusive
CCOC(=O)N1CCN(C(=O)c2cccc(N3C(=O)NC4CC3(C)Oc3ccc(Cl)cc34)c2)CC1 (configuration not stated)	FMDV inh inconclusive, HCMV antiviral -71.3
CNC(=O)C1(C)CCN1C(=O)Cc1ccc(C(C)C)cc1 (configuration not stated)	none (no result: HCV inhibitor, Lassa entry inh, MARV entry inh)
Cc1ccc(S(=O)(=O)N(C)C)cc1NC(=O)c1ccc(OC(F)(F)F)cc1	none
O=C1NC[C@H](CCCCN2C[C@H](Cc3ccc(O)cc3)N(CCc3ccc(O)cc3)C(=O)C2=O)N(Cc2ccccc2)C1=O	none (no result: HCV inhibitor, Lassa entry inh, MARV entry inh)
O=C(NCCN1CCOCC1)c1ccncc1	Lassa entry inh inconclusive
COc1ccc(OC)c(CC2C(=O)Nc3ccc(Br)cc32)c1 (configuration not stated)	FMDV inh 13µM, Lassa entry inh inconclusive, HCMV antiviral -90, MARV entry inh inconclusive (no result: HCV inhibitor)
Cc1csc(NC(=O)C2COc3ccccc3O2)n1 (configuration not stated)	FMDV inh 13µM, Lassa entry inh inconclusive, MARV entry inh 4.5µM
COc1cc(=O)n2c(c1C(=O)N(C)Cc1nccs1)CCN(Cc1c(F)ccc(F)c1F)CC2	none (no result: HCV inhibitor, Lassa entry inh, HCMV antiviral, MARV entry inh)
CSc1nc(N2CCN(c3ccccc3)CC2)cc(N2CCN(c3ccccc3)CC2)n1	HCV inhibitor inconclusive
Cn1c(O)c(C(=Nc2ccccc2)SCc2ccccc2Cl)c(=O)n(C)c1=O	FMDV inh inconclusive, HCMV antiviral -64.9, MARV entry inh inconclusive
O=C(Cn1nc(-c2ccccc2)c2ccccc2c1=O)Nc1ccccn1	Lassa entry inh inconclusive, HCMV antiviral -61, MARV entry inh inconclusive
COc1ccc(C(CC(=O)N2CCCC(C)C2)c2c(OC)cc(OC)c3c(-c4ccccc4)cc(=O)oc23)cc1 (configuration not stated)	HCV inhibitor inconclusive, HCMV antiviral -68 (no result: Lassa entry inh, MARV entry inh)
O=C(Cn1nnc(-c2ccc(F)cc2)n1)N1CCCCC1	none
COc1cccc(C=NN2CCCCCC2)c1OC	MARV entry inh inconclusive
Cc1cccc(OCC(=O)NCCNC(=O)c2ccco2)c1	none (no result: Lassa entry inh)
Cc1ccc(CNC(=O)C2CCCN(c3nn4cc(-c5ccc(C)cc5)nc4s3)C2)cc1 (configuration not stated)	Lassa entry inh inconclusive (no result: HCV inhibitor, MARV entry inh)
CCOC(=O)C(Nc1ccccc1NC(=O)OC(C)(C)C)C(=O)Nc1c(C)cccc1C (configuration not stated)	none (no result: HCV inhibitor, FMDV inh, Lassa entry inh, MARV entry inh)
O=C(O)c1cccc2c1-c1ccc([N+](=O)[O-])cc1C2=O	none
O=C(C1CCCCC1)N1C[C@H](n2cc(-c3ccc(F)cc3)nn2)[C@@H](O)C[C@@H]1c1ccccc1	none (no result: HCV inhibitor, Lassa entry inh, MARV entry inh)
O=C(c1ccc(C(F)(F)F)cc1)C1CCCN(Cc2ccncc2)C1 (configuration not stated)	HCV inhibitor 6.31µM, FMDV inh inconclusive, HCMV antiviral inconclusive (no result: Lassa entry inh)
CC1=C(C(=O)Nc2ccc([N+](=O)[O-])cc2)C(c2cccc(C(F)(F)F)c2)NC(=S)N1c1ccccc1 (configuration not stated)	HCV inhibitor inconclusive, Lassa entry inh inconclusive, HCMV antiviral -98, MARV entry inh inconclusive
CCN1C(=O)/C(=C\c2nc3ccccc3c(=O)n2-c2ccccc2)c2ccccc21	FMDV inh 14µM, Lassa entry inh inconclusive, HCMV antiviral -99, MARV entry inh inconclusive
COC(=O)c1ccc2c(=O)[nH]c(CCl)nc2c1	HCV inhibitor inconclusive, FMDV inh inconclusive, Lassa entry inh inconclusive, MARV entry inh 13µM
Cc1noc(C)c1COc1ccccc1C(=O)NCCc1ccccc1	HCV inhibitor 3.2µM
COc1ccccc1C(=O)Nc1ncc2c(n1)CC(c1ccco1)CC2=O (configuration not stated)	HCV inhibitor inconclusive, HCMV antiviral -84 (no result: FMDV inh)
O=c1[nH]cnc2c1ncn2C1OC(CO)C(O)C1O (configuration not stated)	none (no result: Lassa entry inh, MARV entry inh)
CN1CCC(N(C)S(=O)(=O)c2ccc(NC(=O)c3ccc(S(=O)(=O)N(C)C)cc3)cc2)CC1	HCV inhibitor inconclusive, Lassa entry inh inconclusive, MARV entry inh inconclusive
CCOC(=O)C(C)Sc1nc(-c2cccs2)ccc1C#N (configuration not stated)	HCV inhibitor 14µM
COC(=O)C1(O)CC(c2ccccc2)C(C(=O)c2ccccc2)N1c1ccc(Cl)cc1 (configuration not stated)	none (no result: HCV inhibitor, FMDV inh, Lassa entry inh, MARV entry inh)
COc1ccc(N(CC(=O)N/N=C/c2cccc(OC)c2OC)S(=O)(=O)c2ccccc2)cc1	HCV inhibitor inconclusive (no result: Lassa entry inh, MARV entry inh)
Cc1cccc(Cn2ccn(Cc3ccc(Cl)cc3)c(=O)c2=O)c1	HCMV antiviral -62 (no result: HCV inhibitor, MARV entry inh)
